Data taken from PubChem BioAssay (NCATS).
Results filed as inconclusive are left out. Entries that show only a call come without a potency. Activity calls are given as the source filed them. The call rests on the fitted dose curve; in most records, active means well fitted inhibition curve with a large enough effect; inconclusive means small, poorly fitted or top-dose-only effect; inactive means flat fitted curve, though single readings scatter.

Each molecule was assayed on SC27B (assay: qHTS profiling for inhibitors of Plasmodium falciparum proliferation (AID 504749; further: nearly all actives have a fitted effect of over 60% in size)). Settings: P. falciparum in erythrocytes, SYBR Green DNA, 72 h; series mostly up to 28.7 µM.
In short: (§1)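 SYBR Green fluorescence (ex 485 nm, em 535 nm) reports parasite DNA after 72 h compound exposure of infected red cells at 0.3% parasitemia, 2.5% hematocrit; signal normalized to 0.29 uM artemisinin and vehicle wells.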
Potency means the concentration at half of the fitted maximal effect.

**Q.** For CCCCc1cc2ccccc2c(OCCN(C)C)n1, which Potency is on record?
**A.** inactive

**Q.** How did the Potency turn out when CNCCc1ccccn1 was run?
**A.** inactive

**Q.** How did the Potency turn out when CC(=O)NC(=O)c1ccccc1O was run?
**A.** inactive

**Q.** For CCNC(=O)NCc1cccc(Cl)c1, which Potency is on record?
**A.** inactive

**Q.** For CCc1oc2ccccc2c1C(=O)c1cc(Br)c(O)c(Br)c1, which Potency is on record?
**A.** inactive

**Q.** For CC(C)Cn1cnc2c1c(=O)n(C)c(=O)n2C, which Potency is on record?
**A.** inactive

**Q.** How did the Potency turn out when CCCCCCCCCCCCCC[N+](C)(C)Cc1ccccc1 was run?
**A.** 7.94 µM (active)

**Q.** How did the Potency turn out when CCN(CC)CCNC(=O)c1cc(Br)c(N)cc1OC was run?
**A.** inactive

**Q.** With CCNC(=O)/C=C/c1cccc(Br)c1 as the molecule, how does the Potency read?
**A.** inactive

**Q.** How did the Potency turn out when NC(=O)c1ccccc1O was run?
**A.** inactive

**Q.** For Nc1ccc(S(=O)(=O)NCc2ccccc2)cc1, which Potency is on record?
**A.** inactive

**Q.** Cc1cc(NS(=O)(=O)c2ccc(N)cc2)nc(C)n1 was tested. Which Potency did it give?
**A.** inactive

**Q.** With C#C[C@]1(O)CC[C@H]2[C@@H]3CCC4=Cc5oncc5C[C@]4(C)[C@H]3CC[C@@]21C as the molecule, how does the Potency read?
**A.** inactive

**Q.** For CC(=O)Oc1ccc(C)cc1, which Potency is on record?
**A.** inactive

**Q.** How did the Potency turn out when NC(=O)n1c(O)c(C(=O)c2cccs2)c2cc(Cl)ccc21 was run?
**A.** inactive

**Q.** CCN1/C(=C/C=C/c2sc3ccccc3[n+]2CC)Sc2ccccc21 was tested. Which Potency did it give?
**A.** 0.282 µM (active)

What follows are molecules tested on TAB109 in the same assay as above. Settings: P. falciparum in erythrocytes, SYBR Green DNA, 72 h; series mostly up to 28.7 µM.
In short: as §1

**Q.** CC(=O)Nc1ncc([N+](=O)[O-])s1 was tested. Which Potency did it give?
**A.** inactive

**Q.** C#C[C@]1(O)CC[C@H]2[C@@H]3CCc4cc(OC)ccc4[C@H]3CC[C@@]21C was tested. Which Potency did it give?
**A.** inactive

**Q.** Which Potency does the source give for CC(=O)Nc1ccc(CC(=O)O)cc1 here?
**A.** inactive

**Q.** Which Potency does the source give for COc1ccc(-c2cc(C(F)F)nn2-c2ccc(S(N)(=O)=O)cc2)cc1F here?
**A.** inactive

**Q.** Nc1ccc(S(=O)(=O)Nc2cnc3ccccc3n2)cc1 was tested. Which Potency did it give?
**A.** inactive

**Q.** How did the Potency turn out when CCCCCCCCCCCCCCCCO was run?
**A.** inactive

**Q.** Cc1cccc(C)c1NC(=O)CN1CCCC1 was tested. Which Potency did it give?
**A.** inactive

**Q.** With C[N+]1(CC2COC(c3ccccc3)(C3CCCCC3)O2)CCCCC1 (stereo not drawn) as the molecule, how does the Potency read?
**A.** 6.31 µM (active)

**Q.** Which Potency does the source give for CCCCNc1ccc(C(=O)OCCOCCOCCOCCOCCOCCOCCOCCOCCOC)cc1 here?
**A.** inactive

**Q.** Which Potency does the source give for NC(=S)N/N=C/c1cccnc1 here?
**A.** inactive

**Q.** With O=C(O)P(=O)(O)O as the molecule, how does the Potency read?
**A.** inactive

**Q.** Which Potency does the source give for c1ccc(CC2=NCCN2)cc1 here?
**A.** inactive

**Q.** How did the Potency turn out when COc1ccc2c(c1)c1c3n2CCN(C)C3=NCC1 was run?
**A.** inactive

**Q.** For O=C(O)C1(C(=O)O)CCC1.[NH2-].[NH2-].[Pt+2], which Potency is on record?
**A.** inactive

**Q.** COc1cc(C(=S)N2CCOCC2)ccc1O was tested. Which Potency did it give?
**A.** inactive

**Q.** With O=C(O)C(Cc1cc(I)c(O)c(I)c1)c1ccccc1 (stereo not drawn) as the molecule, how does the Potency read?
**A.** inactive

**Q.** COP(=O)(OC)OC(c1ccc(Cl)cc1)P(=O)(OC)OC (stereo not drawn) was tested. Which Potency did it give?
**A.** inactive

**Q.** CCCCNC(=O)NS(=O)(=O)c1ccc(N)cc1 was tested. Which Potency did it give?
**A.** inactive

**Q.** Which Potency does the source give for CC(=O)Nc1ccc(OCC(O)CNC(C)C)cc1 (stereo not drawn) here?
**A.** inactive

**Q.** Which Potency does the source give for CCCCCCCCOc1ccc(C(=O)c2ccccc2)c(O)c1 here?
**A.** inactive

**Q.** CCOc1ccccc1OCCN[C@H](C)Cc1ccc(OC)c(S(N)(=O)=O)c1 was tested. Which Potency did it give?
**A.** inactive

**Q.** For NS(=O)(=O)c1cc(C(=O)O)cc(N2CCCC2)c1Oc1ccccc1, which Potency is on record?
**A.** inactive

**Q.** How did the Potency turn out when CCCCc1cc2ccccc2c(OCCN(C)C)n1 was run?
**A.** inactive

**Q.** Which Potency does the source give for CNCCc1ccccn1 here?
**A.** inactive

**Q.** With CC(=O)NC(=O)c1ccccc1O as the molecule, how does the Potency read?
**A.** inactive

**Q.** Which Potency does the source give for CCNC(=O)NCc1cccc(Cl)c1 here?
**A.** inactive

**Q.** Which Potency does the source give for CCc1oc2ccccc2c1C(=O)c1cc(Br)c(O)c(Br)c1 here?
**A.** inactive

**Q.** For CC(C)Cn1cnc2c1c(=O)n(C)c(=O)n2C, which Potency is on record?
**A.** inactive

**Q.** For CCCCCCCCCCCCCC[N+](C)(C)Cc1ccccc1, which Potency is on record?
**A.** 7.94 µM (active)

**Q.** For CCN(CC)CCNC(=O)c1cc(Br)c(N)cc1OC, which Potency is on record?
**A.** inactive

**Q.** Which Potency does the source give for NC(=O)c1ccccc1O here?
**A.** inactive

**Q.** Which Potency does the source give for Nc1ccc(S(=O)(=O)NCc2ccccc2)cc1 here?
**A.** inactive

**Q.** How did the Potency turn out when Cc1cc(NS(=O)(=O)c2ccc(N)cc2)nc(C)n1 was run?
**A.** inactive

**Q.** With C#C[C@]1(O)CC[C@H]2[C@@H]3CCC4=Cc5oncc5C[C@]4(C)[C@H]3CC[C@@]21C as the molecule, how does the Potency read?
**A.** inactive

**Q.** How did the Potency turn out when CC(=O)Oc1ccc(C)cc1 was run?
**A.** inactive

**Q.** NC(=O)n1c(O)c(C(=O)c2cccs2)c2cc(Cl)ccc21 was tested. Which Potency did it give?
**A.** inactive

**Q.** CCN1/C(=C/C=C/c2sc3ccccc3[n+]2CC)Sc2ccccc21 was tested. Which Potency did it give?
**A.** 0.141 µM (active)
